Screening data from PubChem.
A selection: hits, their analogues and other compounds. The true share with any hit is near 3.1%.
mTORC1 inh: inhibitors of mTORC1 signaling in Tsc2-/- p53-/- MEF cells | Tsc2-/- p53-/- MEF, phospho-rpS6 immunofluorescence/PI, 24 h | Potency, µM (highest dose often 38.3 µM), for inactives: at the highest dose activity change, negative = inhibition, most hits filed as inhibitors | 44,000 tested, 0.78% active;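 note: potency is the fitted concentration of half-maximal effect; plate controls were DMSO for no effect and rapamycin for full effect; nearly all actives have a fitted effect of over 50% in size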
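Readout is phospho-S6 Alexa 488 signal normalized to PI per well, reported as % active cells with thresholds set from rapamycin (7.5 nM) and DMSO controls. Cells: Tsc2-/-, p53-/- MEFs, 24 hrs compound at 37 C; PI cell number serves as viability.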
p53null 39C tox: selectivity test: cytotoxicity in p53 null cells, nonpermissive temperature; H1299 p53-null (neo) cells, 39C, ATPlite viability, 24 h; Potency, µM (series often up to 46.1 µM), inactives show at the top dose activity, negative = cell killing, hits mostly cytotoxic; 55,000 tested, 0.97% active; AID 904;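 note: potency is the fitted concentration of half-maximal effect; 0% = DMSO only and -100% = full killing by 100 µM tamoxifen; nearly all actives have a fitted effect of over 50% in size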
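H1299 lung cancer cells, p53-null (H1299-neo) or expressing p53 A138V (H1299-p53A138V), were plated overnight at 37C, then exposed to compounds at up to 46 uM for 24 hr at 39C. Viability was read by ATP-based luminescence.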
SKOV3 invasion: ovarian cancer metastasis inhibition, 3D TME model. SKOV3ip1-GFP adhesion/invasion on 3D omental model, fluorescence. Potency, µM (series often up to 45.8 µM), for the others: at the highest dose activity change, negative = inhibition, hits mostly inhibitors. 46,000 tested, 0.1% active. AID 1963576;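 note: potency is the fitted concentration of half-maximal effect; plate controls were DMSO wells for no effect and tomatine positive control wells for full effect; nearly all actives have a fitted effect of over 65% in size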
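Adhesion/invasion was scored as fixed GFP-labeled SKOV3ip1 cell counts (488/509 nm), normalized to DMSO and tomatine controls. Cancer cells in serum-free medium, with four compound doses (0.36-46 umol/L), sat 2 hr at RT then 16 hr at 37 C on a 48 hr fibroblast/mesothelial/ECM culture.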
PMP22 txn: modulators of PMP22 gene transcription in S16 Schwann cells; S16 Pmp22-F2sN Schwann cells, FLuc/NLuc coincidence luminescence, 24 h; Potency, µM (series often up to 57.5 µM), for inactives: at the highest dose activity change, negative = inhibition, usual class: inhibitors; 43,000 tested, 2% active; AID 1508649; active = clear falling dose curves in both reporters; inconclusive = both reporters move, but less clearly or upward; inactive = either reporter flat; the % is the NLuc reporter signal; note: potency is the fitted concentration of half-maximal effect; % is set by controls: 0 for no effect and ±100 for the full control effect
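Rat S16 Pmp22-F2sN cells, 500-1,000/well in phenol red-free DMEM + 10% FBS, compound-treated 24 h (37C, 5% CO2). Luminescence: FLuc read, Stop&Glo added, NLuc read.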
S16 viability: cytotoxicity in S16 Pmp22-F2sN Schwann cells; S16 Pmp22-F2sN Schwann cells viability, CellTiter-Glo, 24 h; Potency, µM (titrated, usually from 57.5 µM), for the others: top-dose activity change, negative = cytotoxicity, actives largely listed as cytotoxic; 43,000 tested, 0.48% active; note: potency is the fitted concentration of half-maximal effect; % is set by controls: 0 for no effect and ±100 for the full control effect; nearly all actives have a fitted effect of over 65% in size
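S16 Schwann cells carrying the Pmp22-F2sN reporter, seeded in 1536-well format, were exposed to library compounds for 24 h at 37C. Viability was read as CellTiter-Glo luminescence after 15 min at room temperature.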
p53null 32C kill: selectivity test: cytotoxicity in p53 null cells, permissive temperature | 55,000 tested, 0.62% active | AID 903 | H1299-neo p53 null cells, ATP luminescence, 24 h, 32C | Potency, µM (series often up to 46.1 µM), inactives show top-dose activity change, negative = cytotoxicity, actives largely listed as cytotoxic;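 note: potency is the fitted concentration of half-maximal effect; 0% = DMSO only and -100% = full killing by 100 µM tamoxifen; nearly all actives have a fitted effect of over 55% in size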
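H1299-neo, 600 cells/well; overnight 37C; cpd up to 46 uM, 24 h at 32C; ATPlite luminescence after 20 min RT; normalized to DMSO (0%) and tamoxifen 100 uM (100% kill); Hill-fit AC50.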
NLuc sat counter: NanoLuc enzyme inhibition artifact for PMP22 screen | shares compounds with PMP22 txn | Secreted NLuc enzyme (filtered S16 cell medium), Nano-Glo luminescence | Potency, µM (top dose mostly 57.5 µM), without a hit: at the top dose activity change, negative = inhibition, most hits filed as inhibitors | 690 tested, 4% active | AID 1508638; note: potency is the fitted concentration of half-maximal effect; % is set by controls: 0 for no effect and ±100 for the full control effect
NLuc Km ctr: counter-screen for PMP22 expression modulators: NanoLuc inhibition at Km; 690 tested, 5% active; Potency, µM (titrated, usually from 57.5 µM), inactives show top-dose activity change, negative = inhibition, hits mostly inhibitors; secreted NLuc enzyme, coelenterazine luminescence, Km conditions; shares compounds with PMP22 txn; AID 1508639; note: potency is the fitted concentration of half-maximal effect; % is set by controls: 0 for no effect and ±100 for the full control effect
FLuc counter: counter-screen for PMP22 expression modulators: firefly luciferase inhibition; 690 tested, under 10 active; purified P. pyralis FLuc, luminescence, 10 min; shares compounds with PMP22 txn; Potency, µM (highest dose often 57.5 µM), without a hit: at the highest dose activity, negative = inhibition, hits mostly inhibitors; AID 1508640; note: % of control where 0% means no effect
Target sequence (P08659 whole entry, looked up): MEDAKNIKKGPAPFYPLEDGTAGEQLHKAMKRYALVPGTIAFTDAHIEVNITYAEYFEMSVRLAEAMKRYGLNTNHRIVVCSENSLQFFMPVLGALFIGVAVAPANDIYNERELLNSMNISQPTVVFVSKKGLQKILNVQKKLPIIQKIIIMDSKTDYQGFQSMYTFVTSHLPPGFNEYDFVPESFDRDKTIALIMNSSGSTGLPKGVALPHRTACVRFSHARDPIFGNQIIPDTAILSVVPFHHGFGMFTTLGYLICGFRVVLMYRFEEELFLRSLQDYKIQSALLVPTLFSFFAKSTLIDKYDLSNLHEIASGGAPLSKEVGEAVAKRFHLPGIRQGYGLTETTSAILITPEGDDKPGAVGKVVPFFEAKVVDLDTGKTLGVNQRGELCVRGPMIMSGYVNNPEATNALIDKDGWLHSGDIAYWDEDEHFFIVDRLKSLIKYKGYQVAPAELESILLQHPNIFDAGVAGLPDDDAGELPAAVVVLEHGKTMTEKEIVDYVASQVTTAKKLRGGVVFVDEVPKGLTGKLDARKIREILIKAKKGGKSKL
S16 viab conf: confirmation of cytotoxicity in S16 Pmp22-F2sN Schwann cells (luciferase reporters placed in the Pmp22 gene); 690 tested, 7% active; S16 Schwann cells viability, CellTiter-Glo ATP luminescence, 24 h; Potency, µM (doses to about 57.5 µM), for inactives: at the highest dose activity change, negative = viability loss, actives largely listed as cytotoxic; shares compounds with PMP22 txn; note: potency is the fitted concentration of half-maximal effect; % is set by controls: 0 for no effect and ±100 for the full control effect
PMP22 txn cnf: confirmation of modulators of PMP22 gene transcription in S16 cells; Potency, µM (titrated, usually from 57.5 µM), without a hit: top-dose activity change, negative = inhibition, actives largely listed as inhibitors; 690 tested, 22% active; S16 Schwann cells Pmp22-F2sN, dual luciferase, 24 h; AID 1508646; shares compounds with PMP22 txn; active = clear falling dose curves in both reporters; inconclusive = both reporters move, but less clearly or upward; inactive = either reporter flat; the % is the FLuc reporter signal; note: potency is the fitted concentration of half-maximal effect
* hit, by the source's call; i = inactive; ? = inconclusive; / = no result shown. Unless noted, calls come from the whole dose curve; as a rule, active = well fitted curve in the direction sought with a large enough effect; inconclusive = small, poorly fitted or top-dose-only effect, or another doubt; inactive = no such curve, though single readings can be large; an effect the other way counts as inactive or inconclusive.

SMILES | mTORC1 inh | p53null 39C tox | SKOV3 invasion | PMP22 txn | S16 viability | p53null 32C kill | NLuc sat counter | NLuc Km ctr | FLuc counter | S16 viab conf | PMP22 txn cnf
Cc1ccc(S(=O)(=O)Nc2cc(Cl)ccc2C(=O)Nc2nc(-c3ccccc3)cs2)cc1 | / | / | 4% | / | / | / | / | / | / | / | /
COC(=O)c1c(-c2ccc(Cl)cc2)noc1N1CCN(c2cccc(C)c2C)CC1 | -18% | 22% | ? | ? | ? | -9% | / | / | / | / | /
CCN(CC)S(=O)(=O)c1ccc(C(=O)NCCSc2c(-c3ccc(OC)cc3)[nH]c3ccccc23)cc1 | -11% | 14% | -15% | 3µM* | -15% | 8% | -24% | 0% | -2% | -24% | -12%
COc1ccc(-c2cc(C(F)(F)F)nc(NCCc3ccccc3)n2)cc1OC | 3% | -8% | i | 13µM* | 4% | -5% | -15% | -18% | 1% | -18% | 1%
Cc1cccc2c1-c1sc(C(=O)NCCCN3CCN(c4ccccc4F)CC3)cc1CO2 | -25% | ? | ? | ? | ? | -12% | / | / | / | / | /
CC(C)C[C@H](CC(=O)O)C(=O)N[C@@H](Cc1c[nH]c2ccccc12)C(=O)N[C@@H](C)c1ccccc1 | / | / | 6% | / | / | / | / | / | / | / | /
CCN(CC)CCCNC(=O)c1ccc2c(c1)sc1nc(-c3ccc(C)cc3)cn12 | 6% | 1% | ? | 10µM* | ? | 4% | ? | ? | 15µM* | 15µM* | 15µM*
COc1ccc(NC(=O)CSc2c3c(nc4ccc(Cl)cc24)CCCC3)cc1Cl | 1% | 21% | -12% | 19µM* | ? | 12% | ? | ? | 6% | ? | ?
CC(=O)OCC(=O)[C@@]1(O)[C@H](C)C[C@H]2[C@@H]3C=C(C)C4=Cc5c(cnn5-c5ccccc5)C[C@]4(C)[C@@H]3[C@@H](O)C[C@@]21C | / | / | -2% | / | / | / | / | / | / | / | /
CC(C)c1ccccc1Cc1cc(C(=O)Nc2ccc(S(=O)(=O)c3ccccc3C(C)(C)C)cc2)c(O)c(O)c1O | / | / | -24% | / | / | / | / | / | / | / | /
Cc1ccc(NS(=O)(=O)c2cc(-c3cc(C)no3)ccc2C)c(Cl)c1 | -1% | ? | 1% | ? | 2% | -4% | / | / | / | / | /
CC(C)(C)c1cc(NC(=O)Nc2ccc(-c3cn4c(n3)sc3cc(OCCN5CCOCC5)ccc34)cc2)no1 | / | / | -25% | / | / | / | / | / | / | / | /
CCC1(C)CC(=O)c2c(ccc3oc(C(=O)NCc4ccccc4)c(C)c23)O1 (stereo unspecified) | ? | 12% | -7% | ? | ? | 9% | / | / | / | / | /
